Assay results taken from the supplement of paper PMC3898565.
± gives the uncertainty stated by the source.
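Also: viable cell number estimated from Alamar Blue fluorescence read at 560/90, part of a single-dose primary screen of an FDA-approved drug library.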

These compounds were tested on U87 (assay: cell viability relative to vehicle control; higher = less growth inhibition (less active)). Conditions: 10 µM; 72 h.
In the case of CC(C)(C)NC(=O)[C@H]1CC[C@H]2[C@@H]3CC[C@H]4NC(=O)C=C[C@]4(C)[C@H]3CC[C@]12C, the cell viability is reported as 104.8 ± 0.76%. CC(=O)Nc1ccc(CC(=O)O)cc1 gave a cell viability of 100 ± 1.1%. With CCCc1nc(C)c2c(=O)nc(-c3cc(S(=O)(=O)N4CCN(CC)CC4)ccc3OCC)[nH]n12 the cell viability was 107.7 ± 0.41%. CC1(C)O[C@@H]2[C@@H](CO[C@@]3(COS(N)(=O)=O)OC(C)(C)O[C@@H]23)O1 showed a cell viability of 129 ± 2%. COc1ccccc1OCCNCC(O)COc1cccc2[nH]c3ccccc3c12 (centres undefined) [Carvedilol] showed a cell viability of 105 ± 2.2%. Compound CC(C)[C@H]1CC[C@H](C(=O)N[C@H](Cc2ccccc2)C(=O)O)CC1 has a cell viability of 108 ± 1.6%. Compound CC(C)(C)NC(=O)[C@@H]1CN(Cc2cccnc2)CCN1C[C@@H](O)C[C@@H](Cc1ccccc1)C(=O)N[C@H]1c2ccccc2C[C@H]1O has a cell viability of 105.6 ± 0.74%. Work on COc1ccc(-c2oc3c(CC=C(C)C)c(O[C@@H]4O[C@H](CO)[C@@H](O)[C@H](O)[C@H]4O)cc(O)c3c(=O)c2O[C@@H]2O[C@@H](C)[C@H](O)[C@@H](O)[C@H]2O)cc1 yielded a cell viability of 105 ± 1.9%. O=C1CN2Cc3c(ccc(Cl)c3Cl)N=C2N1 showed a cell viability of 103 ± 2.1%.
